From PubChem BioAssay (EPA / NIEHS)
Where “and” joins values, the source holds several entries; their conditions need not be identical. Equal values may be shown once. Some compounds were tested as several samples or in several runs, with calls that do not always agree. Calls of active or inactive are those of the source. Rule for the calls: active = hit-call score of the fitted dose curve at least 0.9, where 1 is the maximum; inactive = score below 0.9.

read-out: Matrix Metallopeptidase 3 (MMP3), MMP3 (gene 4314); assay: BSK_BF4T_MMP3: BioMAP Diversity Plus: BF4T Assay for Matrix Metallopeptidase 3 (MMP3) Biomarker Activity (AID 2284271); conditions: primary human bronchial epithelial cells with fibroblasts
Procedure: BSK_BF4T is a cell-based, multiplexed-readout assay that uses bronchial epithelial cells and dermal fibroblasts, a human vascular primary cell, with measurements taken at 24 hours after chemical dosing in a microplate: 96-well plate.BSK_BF4T_MMP3 is an assay component measured in the BSK_BF4T assay. It measures MMP-3 antibody related to regulation of gene expression using ELISA technology.Data from the assay component BSK_BF4T_MMP3 was analyzed at the endpoint, BSK_BF4T_MMP3, in the positive analysis fitting direction relative to DMSO as the negative control and baseline of activity. Using a type of binding reporter, gain or loss-of-signal activity can be used to understand protein changes. To generalize the intended target to other relatable targets, this assay endpoint is annotated to the 'protease' intended target family, where the subfamily is 'matrix metalloproteinase'.
The levels of cell surface (or secreted, indicated by the prefix "s") biomarker endpoints were measured by ELISA. Overt cytotoxicity to cells in confluent adherent cultures (all systems other than the BT system) was assessed by measuring total protein levels using sulforhodamine B (SRB) staining in parallel cultures at the time of biomarker measurements, indicated as SRB endpoints. For proliferation assays for adherent cell types, individual cell types are cultured at sub-confluence and relative cell numbers quantified by SRB staining at time points optimized for each system (48 h: 3C and CASM3C systems; 72 h: BT and HDF3CGF systems; 96 h: SAg system). SRB was performed by staining cells with 0.1% SRB after fixation with 10% TCA and reading wells at 560 nm.Viability and proliferation of PBMC (T cells) was quantified by Alamar Blue reduction for the SAg and BT systems. For PBMC viability (referred to as PBMC Cytotoxicity within the assay endpoint names), cells were plated (75,000/well in a 96-well plate) and then chemical samples added for 1 h before addition of activators, SEB and TSST-1 (20 ng/mL final concentration each). Cells were incubated for 90 h. Then, Alamar Blue (20 uL/well) (Invitrogen, Cat DAL1100) was added for 6 h, and the plates were read with a fluorescence microplate reader at 546/580 nm (excitation/emission). For PBMC proliferation, cells were plated and activated as above but incubated for only 16 h prior to addition of Alamar Blue. Plates were read after 6 h.

SMILES	AC50	outcome
FC(F)(I)C(F)(F)C(F)(F)C(F)(F)I	49.7 µM (active) and 50.4 µM (active) and 51.2 µM (active)	–
O=S(=O)(OCCOC(F)(F)F)C(F)(F)F	–	inactive
OCC(F)(F)C(F)(F)C(F)(F)C(F)F	–	inactive
O=C(O)C(F)(F)C(F)(F)C(F)(F)C(F)(F)C(F)(F)C(F)(F)C(F)(F)C(F)(F)C(F)(F)C(F)F	30 µM (active)	inactive
N=C(N)C(F)(F)C(F)(F)C(F)(F)C(F)(F)C(F)(F)C(F)(F)C(F)(F)F	33.6 µM (active)	inactive
OCC(F)(F)C(F)(F)C(F)(F)F	–	inactive
O=C(O)C=C(C(F)(F)F)C(F)(F)F	–	inactive
OCC(F)(F)C(F)(F)C(F)(F)C(F)(F)C(F)(F)C(F)(F)F	–	inactive
FC(F)(F)C(F)(F)C(F)(F)C(F)(F)CCI	8.85 µM (active)	inactive
FC(F)(F)C(F)(F)C(F)(F)C(F)(F)C(F)(F)C(F)(F)C(F)(F)C(F)(F)CCS	–	inactive
O=S(=O)(OCC(F)F)C(F)(F)F	–	inactive
FC(F)(F)C(F)(F)C(F)(F)N(C(F)(F)C(F)(F)C(F)(F)F)C(F)(F)C(F)(F)C(F)(F)F	–	inactive
FC(F)(F)C(F)(F)C(F)(F)C(F)(F)C(F)(F)CCI	–	inactive
FC(F)(F)C(F)(F)C(F)(F)CI	–	inactive
C=CC(F)(F)C(F)(F)C(F)(F)C(F)(F)C(F)(F)C(F)(F)C(F)(F)C(F)(F)C=C	–	inactive
O=C(CC(=O)C(F)(F)C(F)(F)F)C(F)(F)F	–	inactive
O=S(=O)(O)C(F)(F)C(F)(F)C(F)(F)C(F)(F)C(F)(F)C(F)(F)C(F)(F)F	15.6 µM (active)	inactive
FC(F)(F)C(F)(F)C(F)(F)C(F)(F)C(F)(F)C(F)(F)C(F)(F)I	–	inactive

SMILES	AC50	outcome
CC(C)(C)C(=O)CC(=O)C(F)(F)C(F)(F)C(F)(F)F	–	inactive
O=C(O)C(F)(F)C(F)(F)F	–	inactive
O=C(O)C(F)(F)C(F)(F)C(F)(F)C(F)(F)F	–	inactive
C=C(C)C(=O)OCC(F)(F)C(F)(F)C(F)(F)C(F)(F)C(F)(F)C(F)(F)C(F)(F)F	–	inactive
O=C(O)C(F)(F)C(F)(F)C(F)(F)C(F)(F)C(F)(F)C(F)(F)C(F)(F)C(F)(F)C(F)(F)C(F)(F)C(F)(F)C(F)(F)C(F)(F)F	1.68 µM (active)	inactive
O=C(O)C(F)(F)C(F)(F)C(F)(F)C(F)(F)C(F)(F)C(F)(F)C(F)(F)C(F)(F)Cl	52.7 µM (active) and 55.1 µM (active)	–
FC(F)(F)C(F)(F)C(F)(F)C(F)(F)C(F)(F)C(F)(F)C(F)(F)C(F)(F)F	–	inactive
O=C(O)C(F)(OC(F)(F)C(F)(OC(F)(F)C(F)(OC(F)(F)C(F)(F)C(F)(F)F)C(F)(F)F)C(F)(F)F)C(F)(F)F (stereo not given)	–	inactive
O=C(O)C(F)(F)C(F)(F)C(F)(F)F	–	inactive
FC1CC(F)(F)C(F)(F)C1(F)F (stereo not given)	–	inactive
OCCCC(F)(F)C(F)(F)C(F)(F)F	–	inactive
O=C(Cl)C(F)(F)C(F)(F)C(F)(F)C(F)(F)C(F)(F)C(F)(F)C(F)(F)C(F)(F)F	–	inactive
C=C(C)C(=O)OCCC(F)(F)C(F)(F)C(F)(F)C(F)(F)C(F)(C(F)(F)F)C(F)(F)F	–	inactive
C=CC(F)(F)C(F)(F)C(F)(F)C(F)(F)C(F)(F)C(F)(F)C(F)(F)C(F)(F)F	–	inactive
O=C(O)C(F)(OC(F)(F)C(F)(OC(F)(F)C(F)(F)C(F)(F)F)C(F)(F)F)C(F)(F)F (stereo not given)	–	inactive
O=P(O)(O)OCCC(F)(F)C(F)(F)C(F)(F)C(F)(F)C(F)(F)C(F)(F)F	–	inactive
FC(F)(F)C(F)(F)C(F)(F)C(F)(F)C(F)(F)C(F)(F)C(F)(F)Br	–	inactive
